The OligoGym collection

target: RBM28; assay: pooled miR-30 sensor sort-seq; sequence = guide strand; conditions: shRNA
Further: reference of the scale not given here.

Sequence | sensor-assay potency score (higher = more potent)
TTTTGAACTGAACAAAACCAAA | -1.7
TTGAGGTCTCGCATCACTCTAC | -0.147
TTTTCCTAGATACCTGCTCGGA | -0.748

target: RBM38; assay: as above; conditions: shRNA

Sequence | sensor-assay potency score (higher = more potent)
TGGTACTGCACGAAAGTGGTGC | -0.732
ACGAAGATCTTGGTGAACGTGG | -1.06
TATGGGTACTGGTCATAGGTGG | -0.624
TTGGTGAACGTGGTGTCCTTCT | -0.339
TCGAAGTACTTCCTGAGCGAGG | -1.24
TAAACAGTCCATTAACTTCTTG | -0.519
AAACAGTCCATTAACTTCTTGC | 0.128
AAGATCTTGGTGAACGTGGTGT | 0.0778
TTCGGGTCTTTGCAAGCCCTCT | -1.39
TACTGGTCATAGGTGGCCGGTG | -1.24
TTAACTTCTTGCTTTCAGGTTT | 0.295
TAGCTGTAGCCCACGAAGCTGG | -1.08

target: RBM45; assay: as above; conditions: shRNA

Sequence | sensor-assay potency score (higher = more potent)
TTTATTTTTAGGTTCAGCCAAG | -0.905
TATATCTTCTAATACGTCTAAA | -0.714
TTCATCTTCAACATCTCGGTGA | 0.811
TATTACTATAATAATCTTGTTC | -0.451
TGGAAGTACAACATCTGTCTGG | -0.0344
TTGAATAAGGATCTCGTTGAAC | -0.518
TTCTTCATCTTCAACATCTCGG | 0.279
TACTATAATAATCTTGTTCAGA | -0.469
TAAAATACTGAACCACTCCATG | -0.914
TAAATTGTTGCTGACTTGGGTT | 0.143
TTTGAGGCAACTGTGATCCAGA | -0.334

target: RBMX; assay: as above; conditions: shRNA

Sequence | sensor-assay potency score (higher = more potent)
TAGTATCACGAGAACTTGGGTA | -0.18
TACAGGAGCTCTTCCTCCCATT | -1.19
TATCGCTATATCCTCTTGATGG | -1
TCGACTTCCACCATATCCGTCA | -0.253
TCCACTGCTACTGCGAACTGGT | -0.729
TACCACTTTCAAATGATGGTTT | -0.141
TATCTCTTCCACGTGATACAGG | -1.23
ATATCCACCGTCATCCATGTGT | -0.304
TCTCTATCGCTATATCCTCTTG | -1.36
TCTATCGCTATATCCTCTTGAT | -0.479
TTTCTTGTCTGCCAACCCGATC | -1.65
TATCCGTCACGTGAGCTGCTGT | -0.783
